Data as given in PubChem BioAssay (NCI).
About 83,000 compounds went through this panel and 20% of them were active in at least one assay; those are over-represented in the sample as a whole.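 Cells were grown in 96-well plates and exposed to the test compound at a single concentration for 48 hours; results are reported as percent growth, with values below 10 considered active.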 Active and inactive are the calls of the source.

What was measured:
Experiment in all cases: NCI-60 one-dose screen, 48 h (100 = growth as untreated, 0 = no growth, -100 = all killed)
Conditions in all cases: 10 µM unless noted
NCI-H23 lung = system: NCI-H23 lung
NCI-H226 lung = system: NCI-H226 lung
NCI-H322M lung = system: NCI-H322M lung
HOP-62 NSCLC = system: HOP-62 NSCLC
NCI-H460 lung = system: NCI-H460 lung
HOP-92 NSCLC = system: HOP-92 NSCLC
NCI-H522 lung = system: NCI-H522 lung
A549/ATCC NSCLC = system: A549/ATCC NSCLC
786-0 renal = system: 786-0 renal
COLO 205 colon = system: COLO 205 colon

Measured: growth

O=C(Nc1ccc(Nc2ccncc2)cc1)c1ccc(C(=O)Nc2ccc(Nc3ccncc3)cc2)cc1
inactive: NCI-H23 lung 59.2% | NCI-H226 lung 68.8% | NCI-H322M lung 71.9% | HOP-62 NSCLC 82.1% | NCI-H460 lung 88.2% | HOP-92 NSCLC 28.9% | NCI-H522 lung 47.4% | A549/ATCC NSCLC 69.5% | 786-0 renal 84.5% | COLO 205 colon 27.7%

CC/C=C\C[C@H](O)C/C=C1/C(=O)C=C[C@@H]1C/C=C\CCCC(=O)OC
inactive: NCI-H322M lung 29.3%
active: NCI-H23 lung -7.41% | NCI-H226 lung -34.5% | HOP-62 NSCLC -32% | NCI-H460 lung -46.3% | HOP-92 NSCLC -20.5% | NCI-H522 lung -69.6% | A549/ATCC NSCLC -21.4% | 786-0 renal -49.6% | COLO 205 colon -52.1%

COc1ccc(/C=C/c2c(C(=O)/C=C/c3ccc(F)cc3)c(C)nc3ccccc23)cc1
inactive: NCI-H23 lung 47.8% | NCI-H226 lung 67.3% | NCI-H322M lung 82.7% | HOP-62 NSCLC 57.5% | NCI-H460 lung 15.9% | HOP-92 NSCLC 73.5% | NCI-H522 lung 43.9% | A549/ATCC NSCLC 91.6% | 786-0 renal 65.4% | COLO 205 colon 79.8%

O=C(O)c1ccc2c(c1Cl)C(=O)c1ccccc1C2=O
inactive: NCI-H23 lung 93.4% | NCI-H226 lung 103% | NCI-H322M lung 102% | HOP-62 NSCLC 82.5% | NCI-H460 lung 102% | HOP-92 NSCLC 109% | NCI-H522 lung 106% | A549/ATCC NSCLC 116% | 786-0 renal 91.1% | COLO 205 colon 115%

COc1ccc(C2=NN(C(=O)c3cc(OC)c(OC)c(OC)c3)C(c3ccc(Cl)cc3)C2)cc1OC (stereo not given)
inactive: NCI-H226 lung 58.3% | NCI-H322M lung 55.7% | HOP-62 NSCLC 44.1% | NCI-H460 lung 14.3% | HOP-92 NSCLC 31.6% | A549/ATCC NSCLC 29.4% | 786-0 renal 22.5% | COLO 205 colon 12.3%
active: NCI-H23 lung -7.6% | NCI-H522 lung 4.89%

CN(C)CC1C(=O)O[C@H]2[C@H]1CC/C(COC(=O)c1cc3ccccc3[nH]1)=C\CC[C@@]1(C)O[C@@H]21 (stereo not given in full)
inactive: NCI-H23 lung 18.5% | NCI-H226 lung 23.8% | NCI-H322M lung 86.7% | HOP-62 NSCLC 43.4% | NCI-H460 lung 17.6% | A549/ATCC NSCLC 11.5%
active: HOP-92 NSCLC -63.8% | NCI-H522 lung -91.2% | 786-0 renal -81.6% | COLO 205 colon -63.9%

COc1ccc(-c2nc(SCCC(C)C)nc(N/N=C\c3cccc([N+](=O)[O-])c3)c2C#N)cc1
inactive: NCI-H23 lung 28.7% | NCI-H226 lung 44.5% | NCI-H322M lung 45.6% | HOP-62 NSCLC 17.7% | NCI-H460 lung 13.3% | HOP-92 NSCLC 50.9% | NCI-H522 lung 29.8% | A549/ATCC NSCLC 11.7% | 786-0 renal 15.3% | COLO 205 colon 42%

Cc1ccc(-c2c(-c3ccccc3)c(=O)oc3ccc(C)cc23)cc1
inactive: NCI-H23 lung 96.1% | NCI-H226 lung 89.6% | NCI-H322M lung 97.8% | HOP-62 NSCLC 101% | NCI-H460 lung 93.8% | HOP-92 NSCLC 84% | NCI-H522 lung 107% | A549/ATCC NSCLC 91% | 786-0 renal 105% | COLO 205 colon 91.4%

CC1SC(c2ccc(OCc3ccccc3)cc2)N(NC(=O)C(O)(c2ccccc2)c2ccccc2)C1=O (stereo not given)
inactive: NCI-H23 lung 61% | NCI-H226 lung 84.5% | NCI-H322M lung 49.1% | HOP-62 NSCLC 79% | NCI-H460 lung 38.5% | HOP-92 NSCLC 50.7% | NCI-H522 lung 24.4% | A549/ATCC NSCLC 49.3% | 786-0 renal 59.6% | COLO 205 colon 30.8%

CCCCOc1nc2ccccc2cc1C1CNC(=O)c2ccccc2N1 (stereo not given)
active: NCI-H226 lung 0.702% | NCI-H460 lung 6.89% | NCI-H522 lung -13.6% | COLO 205 colon 9.84%
inactive: NCI-H23 lung 23.8% | NCI-H322M lung 47.2% | HOP-62 NSCLC 23% | HOP-92 NSCLC 48.9% | A549/ATCC NSCLC 19.9% | 786-0 renal 26.2%

O=C(Nc1cccc(Oc2nnc(Cl)c3ccccc23)c1)Nc1ccc(Cl)c(C(F)(F)F)c1
active: NCI-H23 lung -52.4% | NCI-H226 lung -28.2% | NCI-H322M lung -5.16% | HOP-62 NSCLC -81.6% | NCI-H460 lung -77.4% | HOP-92 NSCLC -38.4% | NCI-H522 lung -67.5% | A549/ATCC NSCLC -21.9% | 786-0 renal -42.8% | COLO 205 colon -69.3%

CCOC(=O)C/C(C)=N\NC(=O)c1ccncc1
active: HOP-92 NSCLC -2.59%
inactive: NCI-H23 lung 101% | NCI-H226 lung 112% | NCI-H322M lung 90.6% | HOP-62 NSCLC 97.7% | NCI-H460 lung 103% | NCI-H522 lung 95.3% | A549/ATCC NSCLC 105% | 786-0 renal 92.1% | COLO 205 colon 124%

CC/C=C\C/C=C\C[C@H](O)C/C=C1/C(=O)C=C[C@@H]1C/C=C\CCCC(=O)O
active: NCI-H522 lung -22.8% | 786-0 renal -38.7%
inactive: NCI-H23 lung 61.8% | NCI-H226 lung 59.6% | NCI-H322M lung 53.4% | HOP-62 NSCLC 62.8% | NCI-H460 lung 31.8% | HOP-92 NSCLC 87.3% | A549/ATCC NSCLC 57.3% | COLO 205 colon 27%

Cc1ccc2c(c1)Sc1c(ccc3ccccc13)N2
active: HOP-62 NSCLC -2.75%
inactive: NCI-H23 lung 74.7% | NCI-H226 lung 75.4% | NCI-H322M lung 90% | NCI-H460 lung 20.8% | HOP-92 NSCLC 75.3% | NCI-H522 lung 61.3% | A549/ATCC NSCLC 59% | 786-0 renal 18.1% | COLO 205 colon 91.5%

CCOc1c(C#N)nnc2c(C#N)c(NC(=O)c3ccccc3)nn12
inactive: NCI-H23 lung 90.8% | NCI-H226 lung 92.6% | NCI-H322M lung 95% | HOP-62 NSCLC 96.6% | NCI-H460 lung 111% | HOP-92 NSCLC 89.3% | NCI-H522 lung 95% | A549/ATCC NSCLC 95% | 786-0 renal 98.4% | COLO 205 colon 107%

COc1ccc(-c2cc(-c3cc(OC)ccc3OC)nc(SCC(=O)c3ccccc3)c2C#N)cc1
inactive: NCI-H23 lung 92.7% | NCI-H226 lung 84.4% | NCI-H322M lung 103% | HOP-62 NSCLC 89.9% | NCI-H460 lung 102% | HOP-92 NSCLC 92.3% | NCI-H522 lung 79% | A549/ATCC NSCLC 92.7% | 786-0 renal 109% | COLO 205 colon 97.8%

CCN(CC)Cc1cccc(C(=O)OC)c1
inactive: NCI-H23 lung 96.6% | NCI-H226 lung 90.2% | NCI-H322M lung 106% | HOP-62 NSCLC 85.2% | NCI-H460 lung 103% | HOP-92 NSCLC 87.7% | NCI-H522 lung 101% | A549/ATCC NSCLC 69% | 786-0 renal 90.7% | COLO 205 colon 106%

CN(C)c1ccc(-c2cc(-c3ccc(Nc4nc(Nc5ccc(Cl)cc5)nc(Nc5ccc(Cl)cc5)n4)cc3)no2)cc1
inactive: NCI-H23 lung 45% | NCI-H226 lung 87.1% | NCI-H322M lung 65.2% | HOP-62 NSCLC 63.6% | NCI-H460 lung 27.1% | NCI-H522 lung 55.9% | A549/ATCC NSCLC 23.1% | 786-0 renal 36.9%
active: HOP-92 NSCLC -11.5% | COLO 205 colon 0.291%

CCOC(=O)c1c2c(n3ccc(NC(=O)OC(C)(C)C)cc13)C(=O)c1ncccc1C2=O
active: NCI-H23 lung -77.5% | NCI-H226 lung -63.7% | NCI-H322M lung -19.5% | HOP-62 NSCLC -76.8% | NCI-H460 lung -82.6% | HOP-92 NSCLC -10.3% | NCI-H522 lung -56.1% | A549/ATCC NSCLC -57.3% | 786-0 renal -49.3% | COLO 205 colon -54.6%

CC(=O)N1C(=S)NC(=O)C1Cn1c(-c2ccccc2)nc2ccccc21 (stereo not given)
inactive: NCI-H23 lung 95.2% | NCI-H226 lung 93.6% | NCI-H322M lung 96.8% | HOP-62 NSCLC 92.1% | NCI-H460 lung 105% | HOP-92 NSCLC 97.5% | NCI-H522 lung 86.9% | A549/ATCC NSCLC 102% | 786-0 renal 102% | COLO 205 colon 108%

C=C(C)[C@@H]1CC[C@]2(C(=O)NC3CCCCC3)CC[C@]3(C)[C@H](CC[C@@H]4[C@@]5(C)CCC(=O)C(C)(C)[C@@H]5CC[C@]43C)[C@@H]12
inactive: NCI-H23 lung 88.7% | NCI-H226 lung 74.6% | NCI-H322M lung 91.9% | HOP-62 NSCLC 97.7% | NCI-H460 lung 98.3% | HOP-92 NSCLC 81.5% | NCI-H522 lung 86.9% | A549/ATCC NSCLC 85.6% | 786-0 renal 85.7% | COLO 205 colon 103%

COc1ccc2c(c1)CCCN2c1c2ccccc2nc2ccccc12
inactive: NCI-H23 lung 15.8% | NCI-H226 lung 12.6% | NCI-H322M lung 45.9% | HOP-62 NSCLC 33.2% | HOP-92 NSCLC 12.4% | A549/ATCC NSCLC 18.5% | 786-0 renal 28.9%
active: NCI-H460 lung 6.18% | NCI-H522 lung -0.944% | COLO 205 colon -16.8%

c1coc(-c2c3ccc(=[N+]4CCCCC4)cc-3oc3cc(N4CCCCC4)ccc23)c1
active: NCI-H23 lung -84.6% | NCI-H226 lung -86.1% | NCI-H322M lung -85.1% | HOP-62 NSCLC -81.1% | NCI-H460 lung -71.5% | HOP-92 NSCLC -68.1% | NCI-H522 lung -86.4% | A549/ATCC NSCLC -57.9% | 786-0 renal -93.2% | COLO 205 colon -70.1%

O=c1[nH]ccc2nc(N3CCC(O)CC3)nc(Nc3ccc(N4CCOCC4)cc3)c12
inactive: NCI-H23 lung 58.2% | NCI-H226 lung 45.7% | NCI-H322M lung 83.7% | HOP-62 NSCLC 97.2% | NCI-H460 lung 36.2% | NCI-H522 lung 75.1% | A549/ATCC NSCLC 29.8% | 786-0 renal 77.2%
active: HOP-92 NSCLC 2.14% | COLO 205 colon -1.79%

O=C1CCC2=C3C4CCCCC4C(=O)C4CCCC(OC2C1)C34 (stereo not given)
inactive: NCI-H226 lung 92.6% | NCI-H322M lung 18% | HOP-62 NSCLC 34.5% | A549/ATCC NSCLC 48.9% | COLO 205 colon 75.3%
active: NCI-H23 lung -12.9% | NCI-H460 lung -18.6% | HOP-92 NSCLC -2.29% | NCI-H522 lung -32.4% | 786-0 renal -9.63%

COc1ccc(-c2csc(C3=C(O)CN(C(C)C)C3=N)n2)cc1OC
inactive: NCI-H23 lung 101% | NCI-H226 lung 84.4% | NCI-H322M lung 91.6% | HOP-62 NSCLC 87% | NCI-H460 lung 120% | HOP-92 NSCLC 43% | NCI-H522 lung 89.1% | A549/ATCC NSCLC 88.7% | 786-0 renal 89.7% | COLO 205 colon 128%
